Sm TGR block = inhibitors of Schistosoma mansoni thioredoxin glutathione reductase | Q962Y6 | 360,000 compounds, 3% hits | Potency, µM (highest dose often 114 µM), inactives show top-dose activity change, negative = inhibition, usual class: inhibitors | AID 485364 | purified TGR, DTNB reduction, TNB absorbance 405 nm; also: potency is read from the fitted curve at half-maximal effect; % is scaled to controls: 0 for no effect and ±100 for the full control effect; nearly all actives have a fitted effect of over 60% in size
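First, TGR (20 nM dispensed) and NADPH were mixed with compound. Second, a 15 min room-temperature incubation followed. Third, further NADPH and then DTNB were added to start the reaction. Finally, TNB absorbance was monitored kinetically.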
TbPYK inhibitor = blocks Trypanosoma brucei pyruvate kinase; 410,000 compounds, 0.12% hits; Q57TT1; Potency, µM (highest dose often 76.8 µM), for inactives: at the top dose activity, negative = inhibition, hits mostly inhibitors; TbPYK enzyme, Kinase-Glo Plus ATP luminescence, 45 min; AID 624173; also: potency is read from the fitted curve at half-maximal effect; % is scaled to controls: 0 for no effect and ±100 for the full control effect; nearly all actives have a fitted effect of over 50% in size
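Assay buffer: 50 mM TEA pH 7.2, 100 mM KCl, 10 mM MgCl2, 0.05% BSA, 0.01% Tween-20. Pyruvate kinase from T. brucei plus substrate met compound, then ADP (130 uM final). Luminescence was read post 45 min RT.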
Giardia FBPA inh = inhibitors of Giardia lamblia fructose-1,6-bisphosphate aldolase. A8B2U2. purified Giardia FBPA. Potency, µM (doses to about 59.6 µM), inactives show top-dose activity, negative = inhibition, usual class: inhibitors. 290,000 compounds, 0.71% hits; also: potency is read from the fitted curve at half-maximal effect; % is scaled to controls: 0 for no effect and ±100 for the full control effect; nearly all actives have a fitted effect of over 55% in size
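Giardia FBPA (40 nM reagent) was preincubated 10 min at RT with compound (up to 57.5 uM final), then substrate plus GAPDH/TPI/NAD/arsenate coupling system with diaphorase/resazurin was added; resorufin fluorescence (525/598 nm) was read after 20 min.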
LmPK inh = LmPK (Leishmania mexicana) enzyme inhibition | Q27686 | purified LmPK, Kinase-Glo ATP luminescence, 1 h | Potency, µM (titrated, usually from 57.5 µM), for inactives: top-dose activity change, negative = inhibition, most hits filed as inhibitors | 290,000 compounds, 0.37% hits; also: potency is read from the fitted curve at half-maximal effect; % is scaled to controls: 0 for no effect and ±100 for the full control effect
Target sequence (Q27686 whole entry, looked up): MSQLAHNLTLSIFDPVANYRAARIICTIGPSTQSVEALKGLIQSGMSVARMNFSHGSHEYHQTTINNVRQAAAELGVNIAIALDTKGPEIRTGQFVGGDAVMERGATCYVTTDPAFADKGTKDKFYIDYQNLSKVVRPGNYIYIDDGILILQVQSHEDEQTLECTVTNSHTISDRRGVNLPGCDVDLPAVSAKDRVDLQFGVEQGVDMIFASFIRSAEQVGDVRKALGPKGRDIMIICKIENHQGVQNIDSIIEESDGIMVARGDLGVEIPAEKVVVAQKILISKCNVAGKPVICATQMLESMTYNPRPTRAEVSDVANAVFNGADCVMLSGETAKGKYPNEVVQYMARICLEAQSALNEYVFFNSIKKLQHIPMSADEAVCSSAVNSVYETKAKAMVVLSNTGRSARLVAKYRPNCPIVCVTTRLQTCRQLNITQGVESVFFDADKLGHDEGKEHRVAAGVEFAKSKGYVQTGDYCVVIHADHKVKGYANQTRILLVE
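Pyruvate kinase activity monitored as ATP production (luciferase luminescence). Conditions: 0.1 nM enzyme, 0.5 mM PEP, 0.1 mM ADP, 1 h, RT; normalized against uninhibited and no-enzyme wells.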
Cycloheximide cs = affects cycloheximide protein synthesis inhibition readout, counter-screen; max response, %; AID 2314; cell reporter, cycloheximide protein synthesis inhibition counterscreen; 300,000 compounds, 12% hits; in the data active = max response mostly above about 13%, no sharp cut-off; inactive = mostly below about 14%; also: read at 38.3 µM for the half of the compounds with a filed dose; 0% is about no effect
Shiga toxin inh = inhibitors of Shiga toxin in Vero cells; Vero cells, Shiga toxin protein synthesis inhibition reporter; inhibition, % at 38.7 µM; 290,000 compounds, 9.2% hits; in the data active = inhibition mostly above about 28%, no sharp cut-off; inactive = mostly below about 43%; also: 0% is about no effect
Numbers without * were called inactive; u = inconclusive; x = no result given; [ ] = dose if it differs, or a comment. The full list was thinned out, with hits kept by preference. Unless noted, calls follow the shape of the dose curve; as a rule, active = well fitted curve in the direction sought with a large enough effect; inconclusive = small, poorly fitted or top-dose-only effect, or another doubt; inactive = no such curve, though single readings can be large; an effect the other way counts as inactive or inconclusive.

SMILES	Sm TGR block	TbPYK inhibitor	Giardia FBPA inh	LmPK inh	Cycloheximide cs	Shiga toxin inh
O=C(NCc1ccco1)c1ccc(-c2cccc(Cl)c2)o1	32µM*	22%	-3%	9%	52*	71*
CCCCCc1cc(=O)c2ccccc2o1	x	-1%	x	x	x	x
O=C(NC1=C(NC2CCS(=O)(=O)C2)C(=O)c2ccccc2C1=O)c1ccccc1 (stereo not drawn)	x	-22%	1.3µM*	0%	21	39
Cc1cc2c(cc(C(=O)NCCCN3CCOCC3)n2Cc2ccc(Cl)cc2)o1	35µM*	-25%	-3%	2%	-4	-6
COc1ccccc1/C=N\N=C(\N)c1ccccn1	4%	1%	10%	-20%	55*	89*
CCON=C(CC)C1=C(O)CC(c2c(C)cc(C)cc2C)CC1=O (stereo not drawn)	x	-9%[157 µM]	x	x	x	x
O=C(Nc1ccc(F)c(F)c1)c1ccc2c(c1)OCO2	-2%	-2%	-14%	-22%	94*	100*
COC(=O)c1ccc(COc2ccccc2/C=N/O)o1	-3%	2%	6%	0%	6	31
CC1=C(C(=O)Nc2ccc(CC(=O)NCc3ccc(OC(C)C)cc3)cc2)SCCO1	-2%	-3%	x	-10%	42*	82*
CCOc1ccc(CN(C)C(=O)CCl)cc1	16µM*	-3%	3%	0%	4	9
CCOc1ccccc1NC(=O)CSc1nnc(-c2ccccn2)n1Cc1ccco1	u	-6%	10%	-2%	6	-6
CCc1ccc(NC(=S)NCc2cccnc2)cc1	u	-17%	1%	-1%	10	5
Cc1cc(CN2CCCC(N3CCc4ccccc4C3)C2)cc(C)c1O (stereo not drawn)	45µM*	1%	-22%	2%	-4	-7
Cc1c(C(=O)OCC(=O)N2CC(C)CC(C)C2)oc2ccccc12 (stereo not drawn)	2%	4%	x	x	x	x
CCN(CC)C(=O)c1sc2c(c1C)c(=O)n(-c1ccc(Cl)c(Cl)c1)c(=O)n2Cc1ccccc1C#N	0%	0%	x	x	x	x
Clc1cccc(C2Nc3cccc4cccc(c34)N2)c1Cl	-12%	-11%	-11%	12%	0	x
O=C(NCC1COCCO1)c1cc(COc2c(F)cccc2F)on1 (stereo not drawn)	1%	1%	x	-2%	26*	30
CN(C(=O)c1cccc(NC(=O)Cc2ccc(NC(=O)C3CCCN(S(=O)(=O)c4cccc([N+](=O)[O-])c4)C3)cc2)c1)C1CCC1 (stereo not drawn)	x	2%	x	x	x	x
CCCCSCCCNC(=O)c1cn(C)c2ccc(S(=O)(=O)N3CCCCCC3)cc2c1=O	-1%	1%	x	x	x	x
CN(C)S(=O)(=O)Nc1ccc2c(c1)Cc1ccccc1-2	3%	-10%	-4%	2%	29*	107*
CCCCn1nc(C(=O)Nc2cc(C(F)(F)F)ccc2N2CCOCC2)ccc1=O	3%	5%	x	x	x	x
NNC(=O)c1cccc(COc2ccc(Br)cc2)c1	2%	9%	1%	1%	68*	149*
O=C(Nc1ccc(Cl)cc1)Nc1nnc(CSCc2ccc(Cl)cc2)s1	-8%	-7%	4%	-3%	-6	-7
CC(=O)N/C(=N/c1nc(C)cc(C)n1)Nc1ccc(C)cc1Cl	-7%	-4%	-2%	0%	3	-5
CC1(c2ccccn2)Nc2ccccc2-c2nc3ccccc3n21 (stereo not drawn)	-2%	-2%	-1%	-3%	15	27
SMILES	Sm TGR block	TbPYK inhibitor	Giardia FBPA inh	LmPK inh	Cycloheximide cs	Shiga toxin inh
O=C/C(=C\Nc1ccccn1)c1nc2cc(Cl)ccc2o1	0%	-6%	-4%	3%	47*	63*
O=S(=O)(Nc1ccc(N2CCCCC2)cc1)c1ccccc1	-14%	-15%	-3%	2%	18*	26
CCn1c(/C=C/c2cc[n+](C)cc2)nc2ccccc21	-4%	-11%	-4%	-4%	-1	-7
CCOC(=O)c1[nH]cnc1C(=O)Nc1ccc(Cl)cc1	1%	0%	-24%	0%	-2	-6
CCN(CC)c1ccc(/C=N/NC(=O)Cc2ccc(OC)c(OC)c2)cc1	-15%	3%	-5%	10%	1	21
CN(C)c1ccc(NC(=O)c2ccc3c(c2)nnn3C)cc1	x	-12%	-4%	1%	18*	46*

Compound activity as filed in PubChem.
